Assay results: PubChem BioAssay AID1851 (National Center for Advancing Translational Sciences (NCATS), 2009)
“And” between values parts separate entries of the source, which are not always exact repeats. Equal values may be shown once. Hit rate of the full screen: of about 16,000 compounds, about 2,600 (16%) were called active. Roughly 20% stayed inconclusive and do not appear here. The call rests on the fitted dose curve; in most records, active means well fitted curve in the direction sought with a large enough effect; inconclusive means small, poorly fitted or top-dose-only effect, or effect the other way; inactive means no such curve, though single readings can be large or run the other way. The list is a sample of the results.

target: Cytochrome P450 2D6 (Homo sapiens) (UniProt P10635); test: Cytochrome panel assay with activity outcomes; conditions: recombinant CYP, pro-luciferin dealkylation, luminescence, p450-cyp2d6; series mostly up to 57.1 µM; activity, negative = inhibition: at the top concentration
Sequence (P10635 whole entry, looked up): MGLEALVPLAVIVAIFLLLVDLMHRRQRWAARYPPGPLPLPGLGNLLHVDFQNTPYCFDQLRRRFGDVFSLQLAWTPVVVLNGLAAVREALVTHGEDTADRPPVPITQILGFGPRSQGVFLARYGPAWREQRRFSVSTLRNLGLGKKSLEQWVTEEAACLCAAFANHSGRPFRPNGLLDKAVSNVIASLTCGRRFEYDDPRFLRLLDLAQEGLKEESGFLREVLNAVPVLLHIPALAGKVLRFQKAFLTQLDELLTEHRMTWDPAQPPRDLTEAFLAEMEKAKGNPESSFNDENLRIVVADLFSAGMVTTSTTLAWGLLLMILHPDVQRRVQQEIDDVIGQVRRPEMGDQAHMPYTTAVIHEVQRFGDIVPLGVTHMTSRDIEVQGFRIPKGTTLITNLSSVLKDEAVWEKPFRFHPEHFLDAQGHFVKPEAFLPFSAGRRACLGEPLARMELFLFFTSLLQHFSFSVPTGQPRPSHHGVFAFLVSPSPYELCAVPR
On the % scale 0 is the no-effect control and ±100 the full control effect.

activity, negative = inhibition, inactive:
O=C(CSc1nnc(CNc2ccccc2)o1)N1CCCc2ccccc21 -17.2%
CO[C@@H]1COC(=O)[C@@H](CCSC)NC(=O)C/C=C\[C@@H](C)COC(=O)CCC[C@H]1C 6.34% [at 11.4 µM]
N#Cc1ccccc1Sc1ccccc1N -20%
CCOC(=O)N/N=C1/C[C@@H](O)[C@@H](O)[C@@H]2[C@@H]3C(=O)N(c4cccc(Oc5ccccc5)c4)C(=O)[C@H]3CC[C@H]12 2.57% [at 11.4 µM]
COc1ncc2nc(-c3cn(C)c4ccccc34)c(=O)n(-c3ccccc3)c2n1 3.2%
CO[C@H]1COC(=O)[C@@H](CCSC)NC(=O)C/C=C\[C@@H](C)[C@H](OC)COC(=O)[C@@H](OCc2ccccc2)/C=C\[C@@H]1C -4.06% [at 11.4 µM]
CCCC[P+](CCCC)(CCCC)Cc1ccc(NC(=O)[C@@H](Cc2ccc3ccccc3c2)NC(=NC2CCCCC2)NC2CCCCC2)cc1 15.3%
C[C@@]1(O)CCOC(=O)C1 -3.8% [at 25.6 µM]
N#Cc1cccc(NC(=O)N2CCC3(CC2)CCN(C(=O)c2ccco2)CC3)c1 -12.3%
CC(=O)NC(NC(C)=O)c1ccc(Br)cc1 1.99%
CCNc1ncc2nc(-c3ccc(OC)cc3)c(=O)n(Cc3cccc(OC)c3)c2n1 -8.05%
COc1ccc2c(c1)c(CC(=O)N1CCOCC1)c(C)n2C(=O)c1ccc(Cl)cc1 0.728%
Nc1cc(N)nc(SCC(=O)c2ccccc2)n1 23.2%
CC(=O)Nc1ccc([N+](=O)[O-])cn1 21.1%
NC(=O)c1ccc(C2SCC(=O)N2Cc2ccccc2)cc1 (stereo not given) 0.406%
COc1ccccc1C1/C(=C(/O)c2ccccc2)C(=O)C(=O)N1CCO (stereo not given) 10.7%
C[C@@H](N)C(=O)O 11.9%
Fc1ccc([C@H]2CCNC[C@H]2COc2ccc3c(c2)OCO3)cc1 -7.19%
COc1ccc(C(=O)NC(CO)c2nnc(SCc3ccc(Cl)c(Cl)c3)n2C)cc1 (stereo not given) -29.4%
C=C(C)[C@@H]1CC=C(C(=O)O)CC1 -8.58%
O=C(ON=C1CCN(S(=O)(=O)c2ccccc2)CC1)c1ccccc1 -11.1%
Cc1cccc(C(=O)NC2CCN(C(=O)N3CCOCC3)CC2)c1 2.68%
Cc1cccc(NC2(C(F)(F)F)N=C(c3ccccc3)NC2=O)n1 (stereo not given) 19.5%
CC1(C)C2([N+](=O)[O-])CN3CC1([N+](=O)[O-])CN(C2)C31CCCC1 -6.83%
CC(=O)c1c(N2CCC(C(N)=O)CC2)nc(=S)n(-c2ccccc2)c1C 17.6%
CCn1c(O)c(/C=N/N=C2CCCC2)c2ccc(C3=NNC(=O)CC3)cc21 7.62%
C[C@@]1(C(=O)O)CCC[C@@H]1C(=O)O 9.41% [at 11.4 µM]
CCOC(=O)N1CCN(C(=O)CSCc2nc(-c3ccccc3F)oc2C)CC1 6.39%
O=C(NCCCN1CCCC1=O)Nc1ccc(F)c(Cl)c1 0.447%
Cc1cc(NC(=O)c2c([N+](=O)[O-])c(C)nn2C)no1 16.4%
CC(C)(C)c1cc2c(O)c(c1)Cc1cc(C(C)(C)C)cc(c1O)Cc1cc(C(C)(C)C)cc(c1O)Cc1cc(C(C)(C)C)cc(c1O)Cc1cc(C(C)(C)C)cc(c1O)Cc1cc(C(C)(C)C)cc(c1O)Cc1cc(C(C)(C)C)cc(c1O)Cc1cc(C(C)(C)C)cc(c1O)C2 12.2% [at 11.4 µM]
COCCN(C(=O)c1ccco1)c1nnc(-c2ccc(OC)cc2)s1 -15.8%
CC(C)[C@@H](OCc1ccccc1)[C@H](C)/C=N\O[C@@H](C)c1cn([C@H](CO)Cc2ccccc2)nn1 -24.2% [at 11.4 µM] and -19.2% [at 11.4 µM]
[O-][n+]1c(CN2CCCCC2)nc2cccc3c2c1-c1ccccc1-3 -13.1% [at 11.4 µM]
CCCn1nc(Oc2nc(NCC)nc(NCC)n2)ccc1=O -6.81%
CCCCc1c2ccccc2nc2[nH]c3ccccc3c12 -9.3%
Cc1ccc(CNC(=O)C2(NC(=O)Nc3ccc(C)cc3)CCCCC2)cc1 -4.3%
O=C(O)[C@@H]1CCCN1 -2.04% [at 11.4 µM]
Cn1cccc1C(=O)N1CCC2(CC1)CCN(c1ncccn1)CC2 -13.7%
COC(=O)C/C=C\[C@@H](C)[C@@H](/C=N\O[C@@H](C)c1cn([C@H](CO)Cc2ccccc2)nn1)NS(=O)(=O)c1ccc(C)cc1 -17.6% [at 11.4 µM]

AC50, active:
CCCCOc1ccc(C(=O)CCN2CCCCC2)cc1 5.01 µM
CN(C)c1ccccc1CN1CCCN(Cc2ccccc2N(C)C)C1c1ccncc1 1.26 µM
CN(C)Cc1ccccc1-c1nc(N(C)C)c2ccccc2n1 2.51 µM
O=C(Cc1ncc(C(F)(F)F)cc1Cl)Nc1cccc(Br)c1 0.398 µM
CC(=O)N1CCC2(CCCN(C(c3ccccc3)c3ccccc3)C2)CC1 7.94 µM
COc1ccccc1CN1CCCC2(CCN(C(=O)c3cccn3C)CC2)C1 3.16 µM
COc1ccccc1CNc1ccnc(-c2cccc(C#N)c2)n1 25.1 µM
CCCn1c2c(c(O)c(C(=O)NCc3ccccc3)c1=O)CCCC2 10 µM
O=C(N/N=C/C1C(c2ccccc2)C1(Cl)Cl)c1cccc(Br)c1 (stereo not given) 7.08 µM
O=C(Nc1cccc(Cl)c1Cl)c1snnc1-c1ccccc1 10 µM
